Measured values as given in PubChem BioAssay (EPA / NIEHS).
Active and inactive are the calls of the source. How the source made its calls: active means hit-call score of the fitted dose curve at least 0.9, where 1 is the maximum; inactive means score below 0.9.

Columns and labels:
[1] = read-out: Monokine induced gamma interferon (MIG), CXCL9 (gene 4283); experiment: BSK_hDFCGF_MIG: BioMAP Diversity Plus: hDFCGF Assay for Monokine induced gamma interferon (MIG) Biomarker Activity (AID 2283063); conditions: primary human foreskin fibroblasts; actives raise or lower the signal
In short: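 Fibroblasts (human foreskin, primary) dosed, 24 h, MIG by ELISA; fit bidirectional vs DMSO.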

[2] = read-out: Matrix Metallopeptidase 1 (MMP1), MMP1 (gene 4312); experiment: BSK_hDFCGF_MMP1: BioMAP Diversity Plus: hDFCGF Assay for Matrix Metallopeptidase 1 (MMP1) Biomarker Activity (AID 2283064); conditions: primary human foreskin fibroblasts; actives raise or lower the signal
In short: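 MMP1 levels quantified by ELISA 24 h after dosing human dermal fibroblast cultures, with parallel SRB total-protein staining for overt cytotoxicity. Data fitted in both directions against DMSO baseline.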

[3] = read-out: Vascular cell adhesion molecule 1 (VCAM1), VCAM1 (gene 7412); experiment: BSK_hDFCGF_VCAM1: BioMAP Diversity Plus: hDFCGF Assay for Vascular cell adhesion molecule 1 (VCAM1) Biomarker Activity (AID 2283065); conditions: primary human foreskin fibroblasts; actives raise or lower the signal;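 on AC50: VCAM-1 protein level quantified by ELISA after 24 h chemical exposure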
In short: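 ELISA read-out of VCAM-1 on human skin fibroblasts, 24 h post-dose; gain or loss of signal fitted bidirectionally against DMSO baseline.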

[4] = read-out: Plasminogen activator inhibitor-1 (PAI1), SERPINE1 (gene 5054); experiment: BSK_hDFCGF_PAI1: BioMAP Diversity Plus: hDFCGF Assay for Plasminogen activator inhibitor-1 (PAI1) Biomarker Activity (AID 2283066); conditions: primary human foreskin fibroblasts; actives raise or lower the signal
In short: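 Fibroblasts from human foreskin were treated with test chemical. After 24 h, PAI-1 was measured by ELISA. Activity was fitted in both directions relative to DMSO.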

[5] = read-out: Intercellular Adhesion Molecule 1 (ICAM1), ICAM1 (gene 3383); experiment: BSK_KF3CT_ICAM1: BioMAP Diversity Plus: KF3CT Assay for Intercellular Adhesion Molecule 1 (ICAM1) Biomarker Activity (AID 2283067); conditions: primary human keratinocytes with fibroblasts; actives raise or lower the signal
In short: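 ELISA readout of ICAM-1; KF3CT human skin co-culture (keratinocytes + foreskin fibroblasts), 24 h post-dose; gain/loss fit vs DMSO baseline.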

[6] = read-out: Interferon-gamma inducible Protein 10 (IP10), CXCL10 (gene 3627); experiment: BSK_KF3CT_IP10: BioMAP Diversity Plus: KF3CT Assay for Interferon-gamma inducible Protein 10 (IP10) Biomarker Activity (AID 2283068); conditions: primary human keratinocytes with fibroblasts; actives raise or lower the signal
In short: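 Human keratinocyte plus foreskin fibroblast primary co-culture exposed to test chemical for 24 h; IP-10 measured by ELISA. Concentration-response fitted bidirectionally against DMSO control as baseline.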

[7] = BSK_KF3CT_SRB: Viability Assessment in the BioMAP Diversity Plus: KF3CT Assay (AID 2283069); conditions: primary human keratinocytes with fibroblasts;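 further: total protein by sulforhodamine B staining as a cytotoxicity measure; read 24 h after compound addition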
In short: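 Cytotoxicity was gauged by SRB staining (0.1% SRB, 10% TCA fixation, 560 nm) of parallel cultures at 24 h. The cells were primary human skin keratinocytes co-cultured with fibroblasts, and activity was fitted in both directions against DMSO.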

[8] = read-out: TIMP metallopeptidase inhibitor 2 (TIMP2), TIMP2 (gene 7077); experiment: BSK_KF3CT_TIMP2: BioMAP Diversity Plus: KF3CT Assay for TIMP metallopeptidase inhibitor 2 (TIMP2) Biomarker Activity (AID 2283071); conditions: primary human keratinocytes with fibroblasts; actives raise or lower the signal
In short: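 Chemicals were dosed onto human skin primary co-cultures of keratinocytes and foreskin fibroblasts, and TIMP-2 was measured by ELISA after 24 hours. Activity in either direction was fitted relative to DMSO.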

[9] = read-out: Transforming growth factor beta 1 (TGFb1), TGFB1 (gene 7040); experiment: BSK_KF3CT_TGFb1: BioMAP Diversity Plus: KF3CT Assay for Transforming growth factor beta 1 (TGFb1) Biomarker Activity (AID 2283072); conditions: primary human keratinocytes with fibroblasts; actives raise or lower the signal
In short: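 KF3CT co-culture (keratinocytes + fibroblasts), 24 h exposure → TGF-b1 ELISA → bidirectional fit, DMSO = baseline. Parallel SRB total-protein staining (0.1% SRB, 10% TCA fixation, 560 nm) for cytotoxicity.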

[10] = read-out: C-C motif chemokine 2 (Homo sapiens) (UniProt P13500); experiment: BSK_KF3CT_MCP1: BioMAP Diversity Plus: KF3CT Assay for Monocyte Chemoattractant Protein 1 (MCP1/CCL2) Biomarker Activity (AID 2283073); conditions: primary human keratinocytes with fibroblasts; actives raise or lower the signal
In short: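 KF3CT skin co-culture (keratinocytes/foreskin fibroblasts), 24 h post-dose; MCP-1 by ELISA; gain/loss of signal fit bidirectionally vs DMSO baseline.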

[11] = read-out: Matrix Metallopeptidase 9 (MMP9), MMP9 (gene 4318); experiment: BSK_KF3CT_MMP9: BioMAP Diversity Plus: KF3CT Assay for Matrix Metallopeptidase 9 (MMP9) Biomarker Activity (AID 2283074); conditions: primary human keratinocytes with fibroblasts; actives raise or lower the signal;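 on AC50: MMP9 protein level quantified by ELISA in the co-culture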
In short: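 MMP-9 quantified by ELISA after 24 h chemical treatment of primary human skin keratinocyte/fibroblast co-cultures; gain or loss fitted against DMSO, with parallel SRB staining (0.1% SRB, 560 nm) for overt cytotoxicity.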

[12] = read-out: urokinase plasminogen activator (uPA), PLAU (gene 5328); experiment: BSK_KF3CT_uPA: BioMAP Diversity Plus: KF3CT Assay for urokinase plasminogen activator (uPA) Biomarker Activity (AID 2283075); conditions: primary human keratinocytes with fibroblasts; actives raise or lower the signal
In short: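 ELISA read-out of uPA 24 h after dosing human skin keratinocytes co-cultured with foreskin fibroblasts. Signal change fitted both ways relative to DMSO; sulforhodamine B on parallel cultures marks overt cytotoxicity.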

[13] = read-out: CD40, CD40 (gene 958); experiment: BSK_LPS_CD40: BioMAP Diversity Plus: LPS Assay for CD40 Biomarker Activity (AID 2283076); conditions: primary human HUVEC with PBMC; actives raise or lower the signal
In short: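 ELISA readout of CD40 in HUVEC/PBMC co-culture (BSK_LPS system), 24 h post-dosing; bidirectional curve fit, DMSO baseline; parallel SRB total-protein staining for cytotoxicity.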

[14] = read-out: E-selectin (Homo sapiens) (UniProt P16581); experiment: BSK_LPS_Eselectin: BioMAP Diversity Plus: LPS Assay for Eselectin Biomarker Activity (AID 2283077); conditions: primary human HUVEC with PBMC; actives raise or lower the signal
In short: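 ELISA readout of E-selectin, 24 h post-dose, HUVEC + PBMC co-culture (LPS system). Gain or loss of signal vs DMSO baseline, bidirectional fit.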

[15] = read-out: Interleukin-8 (IL8), CXCL8 (gene 3576); experiment: BSK_LPS_IL8: BioMAP Diversity Plus: LPS Assay for Interleukin-8 (IL8) Biomarker Activity (AID 2283078); conditions: primary human HUVEC with PBMC; actives raise or lower the signal
In short: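 HUVEC + PBMC co-culture, LPS-activated; test chemicals dosed, IL-8 read by ELISA at 24 h. Bidirectional curve fit vs DMSO baseline (gain or loss of signal).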

[16] = BSK_LPS_SRB: Viability Assessment in the BioMAP Diversity Plus: LPS Assay (AID 2283079); conditions: primary human HUVEC with PBMC;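 further: total protein by sulforhodamine B absorbance as a cytotoxicity measure; measured one day after compound addition; fitted in both directions against DMSO so loss or gain of signal counts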
In short: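 HUVEC + PBMC co-culture, LPS-stimulated; compound 24 h. 10% TCA fix, 0.1% SRB stain, A560. Bidirectional fit vs DMSO.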

[17] = read-out: Interleukin-1 alpha (IL1a), IL1A (gene 3552); experiment: BSK_LPS_IL1a: BioMAP Diversity Plus: LPS Assay for Interleukin-1 alpha (IL1a) Biomarker Activity (AID 2283080); conditions: primary human HUVEC with PBMC; actives raise or lower the signal
In short: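 HUVEC/PBMC co-culture, LPS system; 24 h after dosing; IL-1a by ELISA; gain or loss of signal fitted bidirectionally vs DMSO baseline.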

[18] = read-out: Monocyte Chemoattractant Protein-1 (MCP1), CCL2 (gene 6347); experiment: BSK_LPS_MCP1: BioMAP Diversity Plus: LPS Assay for Monocyte Chemoattractant Protein-1 (MCP1) Biomarker Activity (AID 2283081); conditions: primary human HUVEC with PBMC; actives raise or lower the signal;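 on AC50: secreted MCP-1 protein quantified by ELISA in culture supernatant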
In short: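 ELISA read-out of MCP-1 after 24 h chemical dosing of a human umbilical vein endothelial cell/peripheral blood mononuclear cell co-culture stimulated with LPS. Gain or loss of signal fitted relative to DMSO controls.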

[19] = BSK_LPS_PGE2: BioMAP Diversity Plus: LPS Assay for Prostaglandin E2 (PGE2) Biomarker Activity (AID 2283082); conditions: primary human HUVEC with PBMC; actives raise or lower the signal;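 on AC50: secreted prostaglandin E2 measured by ELISA in LPS-stimulated co-culture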
In short: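 Compounds were added to the LPS co-culture of endothelium and PBMC, and PGE2 was measured by ELISA after 24 h. Responses in either direction were fitted with DMSO as baseline.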

[20] = read-out: Interleukin-1 alpha (IL1a), IL1A (gene 3552); experiment: BSK_KF3CT_IL1a: BioMAP Diversity Plus: KF3CT Assay for Interleukin-1 alpha (IL1a) Biomarker Activity (AID 2283070); conditions: primary human keratinocytes with fibroblasts; actives raise or lower the signal
In short: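 IL-1a was detected by ELISA 24 h after chemical treatment of a co-culture of human skin keratinocytes and foreskin fibroblasts. Gain or loss of signal was fitted against the DMSO baseline.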

Measured: AC50

Chain of E-selectin (Homo sapiens) (P16581 whole entry, looked up): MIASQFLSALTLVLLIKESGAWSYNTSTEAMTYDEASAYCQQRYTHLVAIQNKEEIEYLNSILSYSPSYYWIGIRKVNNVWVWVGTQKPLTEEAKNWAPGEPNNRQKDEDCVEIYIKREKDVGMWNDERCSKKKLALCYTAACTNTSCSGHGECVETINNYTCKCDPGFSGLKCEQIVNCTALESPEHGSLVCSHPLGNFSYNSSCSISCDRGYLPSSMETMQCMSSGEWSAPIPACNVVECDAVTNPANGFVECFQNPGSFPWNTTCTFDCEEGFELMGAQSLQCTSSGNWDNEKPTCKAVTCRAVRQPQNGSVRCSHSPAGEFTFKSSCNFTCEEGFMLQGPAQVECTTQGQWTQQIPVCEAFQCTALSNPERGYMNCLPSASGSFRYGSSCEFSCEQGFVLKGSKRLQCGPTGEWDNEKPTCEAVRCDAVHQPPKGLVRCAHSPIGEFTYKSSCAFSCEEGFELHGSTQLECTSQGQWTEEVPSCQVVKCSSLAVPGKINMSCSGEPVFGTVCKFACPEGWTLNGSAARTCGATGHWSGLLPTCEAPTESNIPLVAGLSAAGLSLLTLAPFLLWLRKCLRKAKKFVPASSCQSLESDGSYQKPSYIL

CC(=O)CC(c1ccccc1)c1c(O)c2ccccc2oc1=O (stereo not drawn)
not listed: [20]
inactive: all other assays above

COc1ccc(OC(F)(F)F)cc1CN[C@H]1CCCN[C@H]1c1ccccc1
active: [13] 26.6 µM | [15] 9.98 µM | [16] 20 µM | [18] 7.98 µM
not listed: [20]
inactive: all other assays above

O=C1c2c(O)cccc2Cc2cccc(O)c21
active: [1] 15.7 µM | [3] 20 µM | [5] 25.1 µM | [6] 28.8 µM | [8] 20 µM | [9] 24.6 µM | [10] 20 µM | [11] 10.2 µM | [12] 27.8 µM
not listed: [20]
inactive: all other assays above

O=Cc1ccccc1C=O
not listed: [20]
inactive: all other assays above

CCCCCCC(C=O)=Cc1ccccc1
active: [3] 32 µM | [6] 30.5 µM | [15] 30.2 µM | [16] 29.3 µM | [17] 33.6 µM | [19] 15.3 µM
not listed: [2] | [8]
inactive: all other assays above

CC1(C)C(=O)NC(=O)N1CO
active: [19] 0.749 µM
not listed: [8] | [20]
inactive: all other assays above

NC=O
not listed: [8] | [20]
inactive: all other assays above

CC(C)(C)c1ccccc1
not listed: [20]
inactive: all other assays above

O=C(NS(=O)(=O)/C=C/c1cccs1)c1ccc(F)cc1Br
active: [13] 0.451 µM
not listed: [8] | [20]
inactive: all other assays above

C/C=C/C=C/C(=O)O
not listed: [10] | [20]
inactive: all other assays above

CC(C)OC(=O)C(C)(C)Oc1ccc(C(=O)c2ccc(Cl)cc2)cc1
active: [4] 3.97 µM | [13] 29.4 µM | [15] 32 µM | [16] 27.8 µM | [18] 29.7 µM
not listed: [6]
inactive: all other assays above

CCCC(=O)O
not listed: [8] | [20]
inactive: all other assays above

COC(=O)[C@H]1[C@H]2C[C@@H]3c4[nH]c5cc(OC)ccc5c4CCN3C[C@H]2C[C@@H](OC(=O)c2cc(OC)c(OC)c(OC)c2)[C@@H]1OC
active: [13] 23.5 µM | [16] 21.8 µM | [17] 22.6 µM | [18] 18.6 µM
not listed: [4]
inactive: all other assays above

CN(C)CCCN(C)CCCN(C)C
not listed: [13] | [20]
inactive: all other assays above

Cn1cnc2c1c(=O)[nH]c(=O)n2C
not listed: [8] | [20]
inactive: all other assays above

OCC(O)CO
not listed: [8] | [20]
inactive: all other assays above

CC1=C(C)S(=O)(=O)CCS1(=O)=O
active: [13] 4.33 µM
not listed: [8] | [20]
inactive: all other assays above
